Reference: PubChem BioAssay (Tox21)
Values joined by “and” are separate entries in the source; they are usually repeats but may differ in a detail not shown here. Equal values may be shown once. Results filed as inconclusive are left out. Active and inactive are the calls of the source. Unless noted, calls come from the whole dose curve; as a rule, active = well fitted curve in the direction sought with a large enough effect in the repeat runs; inconclusive = weak or mixed curves; inactive = no such curve, though single readings can be large; an effect the other way counts as inactive or inconclusive.

Experiments:
[1] = qHTS assay to identify small molecule agonists of the estrogen receptor alpha (ER-alpha) signaling pathway in the presence of an antagonist - cell viability counter screen (AID 1259386);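 note: cells exposed to compounds for 22 h at 37 °C before the viability read; nearly all actives have a fitted effect of over 30% in size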; note: potency is the fitted concentration of half-maximal effect
Method in brief: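 Cytotoxicity was measured in parallel with the ERE-luciferase agonist screen, in the same wells. The cells were VM7Luc4E2, which endogenously express ER-alpha, and treatment was with compounds plus 10.0nM ICI-182,780 for 22hr.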

[2] = qHTS assay to identify small molecule agonists of the progesterone receptor (PR) signaling pathway - cell viability counter screen (AID 1346799; calls by dose curve; note: nearly all actives have a fitted effect of over 45% in size; note: potency is the fitted concentration of half-maximal effect)
Method in brief: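 Counter screen for cytotoxicity: compound-treated PR-UAS-bla HEK293T cells (16 hr, 37C, 5% CO2) were assayed with CellTiter-Glo, luminescence measured after 30 min at room temperature.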

[3] = qHTS assay to identify small molecule antagonists of the TGF-beta/Smad signaling pathway - cell viability counter screen (AID 1346824); note: nearly all actives have a fitted effect of over 50% in size; note: potency is the fitted concentration of half-maximal effect
Method in brief: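 Cytotoxicity counter-screen run in the same wells as the beta-lactamase Smad reporter read: CellTiter-Glo luminescence after 30 min at room temperature. HEK 293T SBE-bla cells had 5 hr compound exposure at 37 C with TGF-beta1 (0.25 ng/mL stock).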

[4] = qHTS assay to identify small molecule agonists of the TGF-beta/Smad signaling pathway - cell viability counter screen (AID 1346829); note: nearly all actives have a fitted effect of over 45% in size; note: potency is the fitted concentration of half-maximal effect
Method in brief: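 Luminescence from CellTiter-Glo, read after a 30 min room-temperature incubation, gives cell viability of SBE-bla HEK 293T cells treated 5 hr with compounds at 37 C.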

[5] = qHTS assay to identify small molecule agonists of the TGF-beta/Smad signaling pathway (AID 1346859; active = well fitted activation curve with a large enough effect in the signal ratio in the repeat runs, not every such curve was filed as active; the % refers to the signal ratio; note: series mostly up to about 77 µM)
Method in brief: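 Smad-responsive beta-lactamase reporter cells (HEK 293T) received compounds from DMSO stocks after overnight attachment, were incubated 5 hr, then treated 2 hr with FRET substrate before dual-emission fluorescence measurement (405 nm excitation).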

[6] = molecular target: Thyrotropin-releasing hormone receptor (Homo sapiens) (UniProt P34981); assay: qHTS assay to identify small molecule antagonists of the thyrotropin-releasing hormone receptor (TRHR) signaling pathway (AID 1346877; active = well fitted inhibition curve with a large enough effect in the repeat runs, not every such curve was filed as active; note: potency is the fitted concentration of half-maximal effect)
Thyrotropin-releasing hormone receptor (Homo sapiens), sequence (P34981 whole entry, looked up): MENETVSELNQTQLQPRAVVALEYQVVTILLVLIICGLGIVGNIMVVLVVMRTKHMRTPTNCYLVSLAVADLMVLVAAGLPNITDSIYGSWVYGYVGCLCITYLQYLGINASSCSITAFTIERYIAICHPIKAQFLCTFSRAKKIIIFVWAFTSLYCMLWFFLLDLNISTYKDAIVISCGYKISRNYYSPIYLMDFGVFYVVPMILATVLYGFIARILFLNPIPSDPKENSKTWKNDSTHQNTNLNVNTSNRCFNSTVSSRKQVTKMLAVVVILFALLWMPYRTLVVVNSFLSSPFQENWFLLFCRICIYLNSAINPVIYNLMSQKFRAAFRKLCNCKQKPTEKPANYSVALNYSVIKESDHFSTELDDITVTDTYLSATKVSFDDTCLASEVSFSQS
Method in brief: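 Antagonism is measured as suppression of the calcium response to 1 nM TRH in TRHR-HEK293 cells that have been dye-loaded for 2 h at 37 °C after overnight plating. Each compound is tested at 15 concentrations in triplicate.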

[7] = molecular target: Thyrotropin-releasing hormone receptor (Homo sapiens) (UniProt P34981); assay: qHTS assay to identify small molecule agonists of the thyrotropin-releasing hormone receptor (TRHR) signaling pathway (AID 1346891; calls by dose curve; note: potency is the fitted concentration of half-maximal effect;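 for activation: HEK293 cells expressing TRHR with calcium dye readout; series mostly up to about 58 µM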)
Method in brief: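 Agonist-mode calcium mobilisation screen: TRHR-transfected HEK293 cells cultured overnight (18 h), dye-loaded for 2 h at 37 °C, exposed to compounds, and monitored by fluorescence for 3 min.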

[8] = qHTS assay to identify small molecule antagonists of the progesterone receptor (PR) signaling pathway - cell viability counter screen (AID 1346798); note: nearly all actives have a fitted effect of over 50% in size; note: potency is the fitted concentration of half-maximal effect
Method in brief: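 Same-well multiplex: after 16 hr at 37C with compound and R5020 stimulation, HEK293T cells carrying a UAS-bla reporter received LiveBLAzer substrate (2 hr RT), then CellTiter-Glo (30 min RT) for luminescent viability.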

[9] = molecular target: Progesterone receptor (Homo sapiens) (UniProt P06401); assay: qHTS assay to identify small molecule agonists of the progesterone receptor (PR) signaling pathway (AID 1346784; calls by dose curve; note: nearly all actives have a fitted effect of over 30% in size)
Progesterone receptor (Homo sapiens), sequence (P06401 whole entry, looked up): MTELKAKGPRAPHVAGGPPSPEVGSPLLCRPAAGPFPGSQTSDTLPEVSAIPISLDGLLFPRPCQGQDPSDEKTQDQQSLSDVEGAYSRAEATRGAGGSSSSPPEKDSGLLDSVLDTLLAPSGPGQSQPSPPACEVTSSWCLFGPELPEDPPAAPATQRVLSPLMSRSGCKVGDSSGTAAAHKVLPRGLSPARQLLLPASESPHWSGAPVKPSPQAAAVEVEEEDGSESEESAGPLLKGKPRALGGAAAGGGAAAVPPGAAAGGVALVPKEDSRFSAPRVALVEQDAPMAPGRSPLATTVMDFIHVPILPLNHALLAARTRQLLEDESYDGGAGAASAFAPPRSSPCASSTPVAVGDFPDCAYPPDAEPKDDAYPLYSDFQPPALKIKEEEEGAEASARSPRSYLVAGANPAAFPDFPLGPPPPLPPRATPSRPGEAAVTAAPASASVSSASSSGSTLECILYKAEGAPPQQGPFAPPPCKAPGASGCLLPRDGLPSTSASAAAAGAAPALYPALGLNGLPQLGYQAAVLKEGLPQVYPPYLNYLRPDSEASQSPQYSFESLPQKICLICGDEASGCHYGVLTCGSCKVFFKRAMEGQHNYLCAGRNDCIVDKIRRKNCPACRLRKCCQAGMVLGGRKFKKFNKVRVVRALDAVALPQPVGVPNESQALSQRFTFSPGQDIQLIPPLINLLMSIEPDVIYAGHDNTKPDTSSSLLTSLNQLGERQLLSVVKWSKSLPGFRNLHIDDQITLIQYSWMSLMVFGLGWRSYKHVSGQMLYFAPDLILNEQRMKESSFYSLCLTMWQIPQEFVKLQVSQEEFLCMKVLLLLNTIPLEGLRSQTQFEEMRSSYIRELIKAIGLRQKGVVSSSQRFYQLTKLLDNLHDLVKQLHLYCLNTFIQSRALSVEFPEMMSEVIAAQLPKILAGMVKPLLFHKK
Method in brief: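 Agonist mode, quantitative HTS format in a HEK 293T line expressing a UAS-controlled beta-lactamase reporter; 16 hr compound exposure at 37C in 2% charcoal-stripped FBS, then LiveBLAzer B/G FRET fluorescence.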

[10] = molecular target: Progesterone receptor (Homo sapiens) (UniProt P06401); assay: qHTS assay to identify small molecule antagonists of the progesterone receptor (PR) signaling pathway (AID 1346795; active = well fitted inhibition curve with a large enough effect in the signal ratio in the repeat runs, not every such curve was filed as active; the % refers to the signal ratio; note: potency is the fitted concentration of half-maximal effect)
Method in brief: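 HEK293T PR-UAS-bla reporter cells in charcoal-stripped serum (2%) received compound after a 6 hr settling period, followed by R5020 agonist at 1 nM final; 16 hr incubation preceded the FRET substrate step and fluorescence measurement.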

Measured: Potency

Cc1nn(-c2cc(NS(C)(=O)=O)c(Cl)cc2Cl)c(=O)n1C(F)F
not listed: [8] | [9] | [10]
inactive: all other assays above

COc1ccc2[nH]cc(CCN(C(C)C)C(C)C)c2c1
inactive: [1] | [8] | [3] | [5]

Oc1cc(Cl)cc(Cl)c1
inactive: [1] | [3] | [4] | [5] | [6] | [7]

N#Cc1sc2c(=O)c3ccccc3c(=O)c=2sc1C#N
active: [1] 7.7 µM | [8] 30.6 µM | [2] 30.6 µM | [3] 49 µM | [4] 38.9 µM
inactive: [7]

CC(O)C(=O)[O][Hg][c]1ccccc1 (stereo not given)
active: [1] 12.2 µM | [2] 4.86 µM | [3] 9.77 µM

Cc1cc(C2CC2)nc(Nc2ccccc2)n1
inactive: [1] | [3] | [4] | [5]

COP(=S)(OC)Oc1nc(Cl)c(Cl)cc1Cl
inactive: [1] | [3] | [4] | [5] | [6] | [7]

CCCCn1cc[n+](C)c1.[Cl][Fe-]([Cl])([Cl])[Cl]
inactive: [1] | [8] | [3] | [5]

CC[C@]1(O)CC[C@H]2[C@@H]3CCC4=CCCC[C@@H]4[C@H]3CC[C@@]21C
inactive: [1] | [3] | [4] | [5]

N#Cc1c2ccccc2cc2ccccc12
inactive: [1] | [8] | [3] | [4]

Cc1ccc([N+](=O)[O-])[c]2c1[O][Hg]2
active: [1] 29.8 µM | [8] 4.22 µM | [3] 19 µM | [4] 23.9 µM
inactive: [5]

COC(=O)/C=C(\C)OP(=O)(OC)OC
active: [3] 0.174 µM
not listed: [2] | [9] | [10]
inactive: all other assays above

[Cl-].[Cl-].[Cl-].[Yb+3]
inactive: [1] | [8] | [3] | [4] | [5]

C[C@]12C/C(=C/O)C(=O)C[C@@H]1CC[C@@H]1[C@@H]2CC[C@@]2(C)[C@H]1CC[C@]2(C)O
active: [8] 69.2 µM | [2] 77.7 µM
inactive: [1] | [3] | [6] | [7]

O.O.O.O.O.O.O=S(=O)([O-])[O-].[Ni+2]
inactive: [1] | [8] | [3] | [4] | [5]

C#CCC1=C(C)C(OC(=O)C2C(C=C(C)C)C2(C)C)CC1=O (stereo not given)
inactive: [1] | [3] | [4] | [5] | [6] | [7]

COP(=S)(OC)Oc1ccc([N+](=O)[O-])c(C)c1
inactive: [1] | [8] | [3] | [5] | [6] | [7]

c1csc(-c2ccc(-c3cccs3)s2)c1
not listed: [5] | [9] | [10]
inactive: all other assays above

[Cl][Hg][c]1ccccc1
active: [1] 17.2 µM | [3] 19.5 µM | [4] 17.4 µM

CC(Cl)CCl (stereo not given)
inactive: [1] | [8] | [3] | [4] | [5]

C[C@]12CC[C@H]3[C@@H](CCC4=CC(=O)CC[C@@H]43)[C@@H]1CC[C@@H]2OC(=O)CCc1ccco1
not listed: [2] | [9] | [10]
inactive: all other assays above

CCCCn1cc[n+](C)c1 (tested in a mixture with another compound)
inactive: [1] | [2] | [3] | [4] | [5]

[F][Sn]([c]1ccccc1)([c]1ccccc1)[c]1ccccc1
active: [1] 10.9 µM | [2] 1.54 µM | [3] 1.38 µM | [4] 1.23 µM | [6] 3.38 µM | [7] 4.36 µM

Nc1c(Cl)c(Cl)c(Cl)c(Cl)c1Cl
inactive: [4] | [5] | [6] | [7]

c1ccc(Nc2ccc(Nc3ccccc3)cc2)cc1
active: [10] 6.09 µM
not listed: [1] | [2] | [8]
inactive: all other assays above

Fc1ccc(C(OCCN2CCN(CCCc3ccccc3)CC2)c2ccc(F)cc2)cc1
active: [1] 29.8 µM | [4] 23.9 µM
inactive: [5] | [6] | [7]

CNC(C)(C)Cc1ccccc1
not listed: [1] | [6] | [7]
inactive: all other assays above

C[C@H]1[C@H](c2ccc(Cl)cc2)SC(=O)N1C(=O)NC1CCCCC1
inactive: [9] | [4] | [5] | [6] | [7]

CCCCCCCc1ccc(O)cc1
inactive: [9] | [8] | [3] | [5] | [6] | [7]

O=S(=O)(NS(=O)(=O)C(F)(F)F)C(F)(F)F
inactive: [8] | [3] | [5]

Cc1ccccc1OP(=O)(Oc1ccccc1C)Oc1ccccc1C
not listed: [1] | [2] | [10]
inactive: all other assays above

O=C(NC(=O)c1c(F)cccc1F)Nc1ccc(Oc2ccc(C(F)(F)F)cc2Cl)cc1F
inactive: [10] | [8] | [4] | [5] | [6] | [7]

Nc1ccc(Cl)cc1C(=O)c1ccccc1F
not listed: [1] | [10]
inactive: all other assays above

O=C1C[C@@H]2OCC=C3CN4CC[C@]56c7ccccc7N1[C@H]5[C@H]2[C@H]3C[C@H]46
not listed: [1] | [2] | [8]
inactive: all other assays above

CC1=C2C[C@H]3[C@@H](CC=C4C[C@@H](O)CC[C@@]43C)[C@@H]2CC[C@]12O[C@@H]1C[C@H](C)CN[C@H]1[C@H]2C
inactive: [3] | [4] | [5] | [6] | [7]

O.O.O.O.O.O.O.O=S(=O)([O-])[O-].[Co+2]
inactive: [3] | [4] | [5]

NC1CCC(CC2CCC(N)CC2)CC1 (stereo not given)
active: [2] 26.8 µM
not listed: [1] | [8]
inactive: all other assays above

CCC[CH2][Sn]([CH2]CCC)([CH2]CCC)[O][Sn]([CH2]CCC)([CH2]CCC)[CH2]CCC
active: [1] 0.475 µM | [3] 1.51 µM | [4] 1.51 µM | [6] 1.05 µM | [7] 1.35 µM

c1ccc2nc(N3CCNCC3)ccc2c1
inactive: [3] | [4] | [5] | [6] | [7]

CN1CCc2cc3c(cc2C1O)OCO3 (stereo not given)
not listed: [1] | [5] | [9]
inactive: all other assays above

CC(C)=CCN1CC[C@@]2(C)c3cc(O)ccc3C[C@@H]1[C@@H]2C
not listed: [1] | [2]
inactive: all other assays above

CCN(CC)CCc1c[nH]c2ccccc12
active: [8] 90.4 µM
inactive: [3] | [4] | [5] | [6] | [7]

COP(=O)(OC)Oc1ccc([N+](=O)[O-])cc1
inactive: [8] | [3] | [5] | [6] | [7]

ClC1=C(Cl)[C@]2(Cl)[C@@H]3[C@H]4C[C@H]([C@@H]5O[C@H]45)[C@@H]3[C@@]1(Cl)C2(Cl)Cl
inactive: [9] | [3] | [4] | [5] | [6] | [7]

CCC[CH2][Sn]([CH2]CCC)([O]C(C)=O)[O]C(C)=O
inactive: [3] | [4]
active: [2] 0.978 µM

Oc1cc(Cl)c(Cl)c(Cl)c1Cl
inactive: [9] | [2] | [4] | [6] | [7]

CCO/N=C(\CC)C1=C(O)CC(c2c(C)cc(C)cc2C)CC1=O (stereo not given)
inactive: [1] | [3] | [5]

CCCCCON=O
not listed: [1] | [6] | [7]
inactive: all other assays above

O=C1C(Cl)=C(Cl)C(=O)C(Cl)=C1Cl
inactive: [9] | [10] | [8] | [2] | [6] | [7]

CC(C)N(C(=O)CCl)c1ccccc1
active: [8] 61.1 µM and 48.6 µM
not listed: [1] | [3] | [10]
inactive: all other assays above

CN1CCc2cc(Cl)c(O)cc2[C@H]2c3ccccc3CC[C@@H]21
inactive: [9] | [3] | [4] | [5]

[O]=[Cr](=[O])([OH])[O][Cr](=[O])(=[O])[OH]
active: [3] 27.8 µM and 24.5 µM | [4] 24.8 µM and 24.5 µM
inactive: [8] | [2] | [5]

O=C1C2(Cl)C3(Cl)C4(Cl)C(Cl)(Cl)C5(Cl)C3(Cl)C1(Cl)C5(Cl)C24Cl (stereo not given)
inactive: [3] | [5]
active: [10] 29.3 µM | [6] 28.9 µM | [7] 30.4 µM and 37.3 µM

CC(Cc1ccc(OCC(=O)O)cc1)NCC(O)c1csc(C(F)(F)F)n1 (stereo not given)
not listed: [1]
inactive: all other assays above

Cc1c([N+](=O)[O-])c(C)c([N+](=O)[O-])c(C(C)(C)C)c1[N+](=O)[O-]
inactive: [1] | [3] | [4] | [5] | [6] | [7]

FC(F)C(F)(F)OCC(Cn1cncn1)c1ccc(Cl)cc1Cl (stereo not given)
inactive: [4] | [5] | [6] | [7]
active: [10] 19.2 µM

CCN1CCC2(CC1)COc1cc3c(cc12)N(C(=O)c1ccc(-c2ccc(-c4nnc(C)o4)cc2C)cc1)CC3
active: [2] 8.93 µM
inactive: [9] | [6] | [7]

CC(=O)[O-].CC(=O)[O-].CC(=O)[O-].[Cr+3]
inactive: [8] | [3] | [5]

c1ccc2c(c1)cc1ccc3cccc4ccc2c1c34
inactive: [3] | [4] | [6] | [7]

N#Cc1c[nH]cc1-c1cccc2c1OC(F)(F)O2
inactive: [8] | [3] | [5] | [6] | [7]

Clc1ccc(C2(Cn3cncn3)OCCO2)c(Cl)c1
inactive: [1] | [3] | [5] | [6] | [7]

COC(=O)c1cc(Oc2ccc(Cl)cc2Cl)ccc1[N+](=O)[O-]
inactive: [3] | [4] | [5]
active: [10] 15.4 µM

O.O.O.O=C([O-])[C@H]([O-])[C@@H]([O-])C(=O)[O-].O=C([O-])[C@H]([O-])[C@@H]([O-])C(=O)[O-].[K+].[K+].[Sb+3].[Sb+3]
inactive: [3] | [4] | [5] | [6] | [7]
active: [1] 54.8 µM
